Common to all, as to assay: DAPPL (digital affinity profiling via proximity ligation, sequencing); 10 mM Tris-HCl pH 7.5, 50 mM NaCl, 1 mM DTT, 4% glycerol, room temperature, 30 min; GST-TFs on glutathione beads, 16-mer random dsDNA library, 0.1% formaldehyde crosslink after washing; high values mean tight binding
For one experiment, the target named is T1, FEV (Homo sapiens, UniProt Q99581 1-238).
T1 sequence: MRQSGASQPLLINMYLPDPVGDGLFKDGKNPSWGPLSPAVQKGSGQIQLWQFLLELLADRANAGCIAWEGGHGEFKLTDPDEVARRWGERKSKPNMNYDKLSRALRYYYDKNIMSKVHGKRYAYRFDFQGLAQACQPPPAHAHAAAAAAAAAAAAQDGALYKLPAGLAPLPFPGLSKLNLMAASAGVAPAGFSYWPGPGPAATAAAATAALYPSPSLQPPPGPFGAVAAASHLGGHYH
Conditions: protein: recombinant; tags: N-terminal GST; dsDNA, one strand shown. In a few lines: (§1)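 Human transcription factors fused to GST were expressed in yeast, captured on glutathione beads, given DNA barcodes and pooled with a GST-only negative control. Pools were incubated with 200 nmole of a 16-mer random double-stranded DNA library in Tris/NaCl/DTT/glycerol buffer at room temperature for 30 min. They were then washed, crosslinked with 0.1% formaldehyde, proximity-ligated (BsaI/T4 ligase, 1 h, 37 °C), PCR-amplified and sequenced on an Illumina NextSeq500. Binding signal is each 6-mer's read frequency for a factor divided by its frequency for the GST control.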

In another experiment the target is ETV5 (Homo sapiens, UniProt P41161 1-510). Conditions: protein: recombinant; tags: N-terminal GST; dsDNA, one strand shown. In a few lines: as §1
A further experiment has as its target HSF1 (Homo sapiens, UniProt Q00613 1-529). Conditions: protein: recombinant; tags: N-terminal GST; chain copies: 3; dsDNA, one strand shown. In a few lines: as §1
A further experiment addresses T2, SPIC (Homo sapiens, UniProt Q8N5J4 1-248).
T2 sequence: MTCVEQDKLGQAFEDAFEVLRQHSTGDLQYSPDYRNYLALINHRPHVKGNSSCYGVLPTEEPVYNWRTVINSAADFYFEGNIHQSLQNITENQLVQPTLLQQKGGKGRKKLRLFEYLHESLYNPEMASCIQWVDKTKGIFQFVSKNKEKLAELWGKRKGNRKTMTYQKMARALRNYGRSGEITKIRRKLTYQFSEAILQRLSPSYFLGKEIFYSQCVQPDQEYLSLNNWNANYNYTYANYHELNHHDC
Conditions: protein: recombinant; tags: N-terminal GST; dsDNA, one strand shown. Summed up:
as §1

The target of another experiment is ELF4 (Homo sapiens, UniProt Q99607 1-663). The note with it: protein: recombinant; tags: N-terminal GST; dsDNA, one strand shown. Summed up:
as §1

The target in another experiment is T3, ELK4 (Homo sapiens, UniProt P28324-2 1-405).
T3 sequence: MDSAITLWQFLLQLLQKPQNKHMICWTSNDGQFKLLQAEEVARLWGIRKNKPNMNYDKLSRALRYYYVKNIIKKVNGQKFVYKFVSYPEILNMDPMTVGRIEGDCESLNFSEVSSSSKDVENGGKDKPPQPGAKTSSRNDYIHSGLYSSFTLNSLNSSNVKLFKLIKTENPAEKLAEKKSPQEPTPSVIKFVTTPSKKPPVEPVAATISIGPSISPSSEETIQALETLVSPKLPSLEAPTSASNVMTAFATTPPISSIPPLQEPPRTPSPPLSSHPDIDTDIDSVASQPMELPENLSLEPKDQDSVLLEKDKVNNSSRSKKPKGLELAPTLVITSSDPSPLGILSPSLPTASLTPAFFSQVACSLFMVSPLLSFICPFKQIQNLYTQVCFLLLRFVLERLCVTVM
Conditions: protein: recombinant; tags: N-terminal GST; dsDNA, one strand shown. In a few lines: as §1

The target of a further experiment is T4, ETV2 (Homo sapiens, UniProt O00321 1-342).
T4 sequence: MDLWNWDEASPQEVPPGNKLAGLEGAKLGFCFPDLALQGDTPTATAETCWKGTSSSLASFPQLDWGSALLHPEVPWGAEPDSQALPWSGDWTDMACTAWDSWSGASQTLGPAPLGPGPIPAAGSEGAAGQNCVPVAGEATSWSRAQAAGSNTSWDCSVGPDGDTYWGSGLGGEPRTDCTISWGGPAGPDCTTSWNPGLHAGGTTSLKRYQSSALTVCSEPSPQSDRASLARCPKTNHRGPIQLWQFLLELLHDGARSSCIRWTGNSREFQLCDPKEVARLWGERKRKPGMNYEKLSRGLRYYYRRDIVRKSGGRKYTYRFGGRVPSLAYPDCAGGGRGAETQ
Conditions: protein: recombinant; tags: N-terminal GST; dsDNA, one strand shown. Summed up:
as §1

A further experiment deals with T5, ELF3 (Homo sapiens, UniProt P78545 1-371).
T5 sequence: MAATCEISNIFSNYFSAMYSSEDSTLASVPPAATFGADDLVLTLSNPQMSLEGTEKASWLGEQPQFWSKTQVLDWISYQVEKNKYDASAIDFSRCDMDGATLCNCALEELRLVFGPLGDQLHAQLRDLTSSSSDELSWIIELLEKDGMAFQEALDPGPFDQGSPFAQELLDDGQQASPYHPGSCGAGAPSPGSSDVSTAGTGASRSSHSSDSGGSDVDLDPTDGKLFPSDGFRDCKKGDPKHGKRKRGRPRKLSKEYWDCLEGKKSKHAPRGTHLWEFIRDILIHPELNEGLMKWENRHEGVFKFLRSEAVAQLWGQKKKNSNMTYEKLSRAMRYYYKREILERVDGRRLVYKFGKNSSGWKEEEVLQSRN
Conditions: protein: recombinant; tags: N-terminal GST; dsDNA, one strand shown. In a few lines: as §1

In a further experiment the target is CRX (Homo sapiens, UniProt O43186 1-299). Conditions: protein: recombinant; tags: N-terminal GST; dsDNA, one strand shown. Summed up:
as §1

For a further experiment, the target named is ETV1 (Homo sapiens, UniProt P50549 1-477). Conditions: protein: recombinant; tags: N-terminal GST; dsDNA, one strand shown. In a few lines: as §1
The target in a further experiment is T6, ERF (Homo sapiens, UniProt P50548 1-548).
T6 sequence: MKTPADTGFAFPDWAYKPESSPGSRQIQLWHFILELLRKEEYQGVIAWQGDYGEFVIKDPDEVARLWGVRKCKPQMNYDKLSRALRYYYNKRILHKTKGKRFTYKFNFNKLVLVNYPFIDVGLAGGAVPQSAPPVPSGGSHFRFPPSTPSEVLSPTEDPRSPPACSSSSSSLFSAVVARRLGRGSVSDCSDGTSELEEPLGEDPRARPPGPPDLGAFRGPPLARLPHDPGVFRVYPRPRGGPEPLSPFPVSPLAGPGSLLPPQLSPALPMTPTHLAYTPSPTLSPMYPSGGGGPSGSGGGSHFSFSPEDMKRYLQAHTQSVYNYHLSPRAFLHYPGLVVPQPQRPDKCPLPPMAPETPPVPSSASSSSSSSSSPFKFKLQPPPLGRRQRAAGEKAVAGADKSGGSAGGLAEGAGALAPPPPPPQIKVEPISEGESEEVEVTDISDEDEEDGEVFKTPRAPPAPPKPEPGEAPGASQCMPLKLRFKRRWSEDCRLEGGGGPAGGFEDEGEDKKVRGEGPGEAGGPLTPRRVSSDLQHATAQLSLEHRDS
The note with it: protein: recombinant; tags: N-terminal GST; dsDNA, one strand shown. Summed up: as §1

The target of the next experiment is T7, ETV3L (Homo sapiens, UniProt Q6ZN32 1-361).
T7 sequence: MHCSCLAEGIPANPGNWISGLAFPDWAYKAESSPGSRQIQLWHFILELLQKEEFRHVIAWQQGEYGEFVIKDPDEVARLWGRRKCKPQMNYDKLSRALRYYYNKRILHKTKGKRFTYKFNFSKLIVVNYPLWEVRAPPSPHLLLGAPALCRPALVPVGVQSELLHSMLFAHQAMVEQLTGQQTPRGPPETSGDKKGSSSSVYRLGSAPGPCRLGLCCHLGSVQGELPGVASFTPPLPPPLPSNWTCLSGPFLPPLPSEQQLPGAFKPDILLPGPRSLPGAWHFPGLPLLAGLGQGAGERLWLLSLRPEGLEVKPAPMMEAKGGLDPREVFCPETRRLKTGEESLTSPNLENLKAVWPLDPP
The note with it: protein: recombinant; tags: N-terminal GST; dsDNA, one strand shown. Summed up: as §1

For a further experiment, the target named is T8, ETS2 (Homo sapiens, UniProt P15036 1-469).
T8 sequence: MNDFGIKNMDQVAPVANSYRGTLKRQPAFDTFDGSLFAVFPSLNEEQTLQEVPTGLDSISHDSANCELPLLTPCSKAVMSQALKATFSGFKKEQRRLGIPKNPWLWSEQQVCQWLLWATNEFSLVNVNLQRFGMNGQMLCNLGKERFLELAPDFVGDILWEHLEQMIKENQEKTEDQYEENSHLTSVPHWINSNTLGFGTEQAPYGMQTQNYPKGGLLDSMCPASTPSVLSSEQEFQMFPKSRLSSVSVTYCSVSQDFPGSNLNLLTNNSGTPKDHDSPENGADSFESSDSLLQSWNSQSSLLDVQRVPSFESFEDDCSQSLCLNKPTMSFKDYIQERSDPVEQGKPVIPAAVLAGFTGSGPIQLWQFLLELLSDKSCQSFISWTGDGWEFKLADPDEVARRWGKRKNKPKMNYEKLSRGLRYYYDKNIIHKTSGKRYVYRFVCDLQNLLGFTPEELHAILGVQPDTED
The note with it: protein: recombinant; tags: N-terminal GST; dsDNA, one strand shown. In a few lines: as §1

In a further experiment the target is T9, SPDEF (Homo sapiens, UniProt O95238 1-335).
T9 sequence: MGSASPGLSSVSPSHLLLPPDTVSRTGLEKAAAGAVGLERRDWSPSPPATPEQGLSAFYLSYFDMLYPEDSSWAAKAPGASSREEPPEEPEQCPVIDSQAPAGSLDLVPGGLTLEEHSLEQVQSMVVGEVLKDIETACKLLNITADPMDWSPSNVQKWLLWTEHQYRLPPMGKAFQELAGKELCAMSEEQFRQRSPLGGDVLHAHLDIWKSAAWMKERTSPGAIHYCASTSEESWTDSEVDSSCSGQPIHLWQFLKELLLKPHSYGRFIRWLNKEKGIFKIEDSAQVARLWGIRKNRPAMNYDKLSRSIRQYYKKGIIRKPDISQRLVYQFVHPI
The note with it: protein: recombinant; tags: N-terminal GST; dsDNA, one strand shown. In a few lines: as §1

Another experiment addresses T10, ETV7 (Homo sapiens, UniProt Q9Y603 1-341).
T10 sequence: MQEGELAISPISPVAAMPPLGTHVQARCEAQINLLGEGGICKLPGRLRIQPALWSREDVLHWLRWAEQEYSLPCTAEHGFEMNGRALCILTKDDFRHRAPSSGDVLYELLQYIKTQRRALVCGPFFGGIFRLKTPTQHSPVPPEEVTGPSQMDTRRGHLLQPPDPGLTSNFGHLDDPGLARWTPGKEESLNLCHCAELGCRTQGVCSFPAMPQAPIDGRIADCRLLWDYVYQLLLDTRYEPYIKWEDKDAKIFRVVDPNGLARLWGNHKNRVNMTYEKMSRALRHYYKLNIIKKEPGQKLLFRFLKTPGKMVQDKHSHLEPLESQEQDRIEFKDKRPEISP
Conditions: protein: recombinant; tags: N-terminal GST; dsDNA, one strand shown. Summed up: as §1

The next experiment deals with T11, ELF5 (Homo sapiens, UniProt Q9UKW6-2 1-255).
T11 sequence: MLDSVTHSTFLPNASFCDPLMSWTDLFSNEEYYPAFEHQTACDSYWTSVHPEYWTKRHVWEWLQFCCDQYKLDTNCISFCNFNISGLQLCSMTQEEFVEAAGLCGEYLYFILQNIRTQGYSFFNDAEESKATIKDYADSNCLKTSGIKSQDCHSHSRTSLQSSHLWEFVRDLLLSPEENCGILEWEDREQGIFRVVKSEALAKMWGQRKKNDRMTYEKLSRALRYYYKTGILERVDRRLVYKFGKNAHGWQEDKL
The note with it: protein: recombinant; tags: N-terminal GST; dsDNA, one strand shown. In a few lines:
as §1

The target in another experiment is T12, ETV3 (Homo sapiens, UniProt P41162-2 1-143).
T12 sequence: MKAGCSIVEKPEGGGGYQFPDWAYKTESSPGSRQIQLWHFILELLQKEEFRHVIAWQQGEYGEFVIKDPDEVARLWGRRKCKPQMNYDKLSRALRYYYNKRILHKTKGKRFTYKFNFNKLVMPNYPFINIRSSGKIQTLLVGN
The note with it: protein: recombinant; tags: N-terminal GST; dsDNA, one strand shown. Summed up:
as §1

A further experiment concerns the target ETV6 (Homo sapiens, UniProt P41212 1-452). The note with it: protein: recombinant; tags: N-terminal GST; dsDNA, one strand shown. Summed up:
as §1

The source of these data is PMC7862700, “An all-to-all approach to the identification of sequence-specific readers for epigenetic DNA modifications on cytosine”.

Sequence of ETV5 (P41161 whole entry): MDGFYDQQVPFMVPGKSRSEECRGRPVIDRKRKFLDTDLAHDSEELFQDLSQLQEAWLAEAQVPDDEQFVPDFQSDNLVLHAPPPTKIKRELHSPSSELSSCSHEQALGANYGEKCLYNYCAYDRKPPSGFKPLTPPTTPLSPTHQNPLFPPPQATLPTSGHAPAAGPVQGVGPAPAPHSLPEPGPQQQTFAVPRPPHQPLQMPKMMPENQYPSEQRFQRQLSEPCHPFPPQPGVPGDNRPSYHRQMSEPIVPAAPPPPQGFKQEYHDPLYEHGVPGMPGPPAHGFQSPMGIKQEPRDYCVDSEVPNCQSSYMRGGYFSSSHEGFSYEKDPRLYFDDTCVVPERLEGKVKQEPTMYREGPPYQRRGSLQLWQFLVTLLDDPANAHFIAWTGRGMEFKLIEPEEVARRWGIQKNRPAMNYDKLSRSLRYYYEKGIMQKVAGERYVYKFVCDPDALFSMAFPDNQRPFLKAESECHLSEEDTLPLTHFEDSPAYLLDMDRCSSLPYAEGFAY
Sequence of CRX (O43186 whole entry): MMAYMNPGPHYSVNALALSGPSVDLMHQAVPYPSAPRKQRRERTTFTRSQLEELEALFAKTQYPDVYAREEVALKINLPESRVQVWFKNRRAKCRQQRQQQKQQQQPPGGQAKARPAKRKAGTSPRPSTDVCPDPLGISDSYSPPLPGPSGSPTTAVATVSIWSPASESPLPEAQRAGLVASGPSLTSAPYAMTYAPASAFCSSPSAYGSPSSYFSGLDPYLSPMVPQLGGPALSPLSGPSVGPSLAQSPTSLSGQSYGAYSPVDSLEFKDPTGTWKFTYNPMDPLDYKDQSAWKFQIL
Sequence of HSF1 (Q00613 whole entry): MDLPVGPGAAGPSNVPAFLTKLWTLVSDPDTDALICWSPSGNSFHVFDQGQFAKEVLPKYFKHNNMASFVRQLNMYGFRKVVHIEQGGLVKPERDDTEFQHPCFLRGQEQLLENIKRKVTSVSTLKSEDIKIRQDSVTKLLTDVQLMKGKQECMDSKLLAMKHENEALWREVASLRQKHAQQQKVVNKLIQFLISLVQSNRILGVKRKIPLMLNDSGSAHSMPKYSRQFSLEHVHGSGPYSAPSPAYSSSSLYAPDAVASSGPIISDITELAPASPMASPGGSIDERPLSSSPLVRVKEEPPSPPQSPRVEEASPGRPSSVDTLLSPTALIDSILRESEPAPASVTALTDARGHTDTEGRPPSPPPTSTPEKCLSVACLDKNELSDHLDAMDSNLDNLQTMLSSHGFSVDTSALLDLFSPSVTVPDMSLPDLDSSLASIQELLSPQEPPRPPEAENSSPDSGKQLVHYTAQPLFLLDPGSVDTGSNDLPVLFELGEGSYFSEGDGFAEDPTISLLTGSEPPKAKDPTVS
Sequence of ETV1 (P50549 whole entry): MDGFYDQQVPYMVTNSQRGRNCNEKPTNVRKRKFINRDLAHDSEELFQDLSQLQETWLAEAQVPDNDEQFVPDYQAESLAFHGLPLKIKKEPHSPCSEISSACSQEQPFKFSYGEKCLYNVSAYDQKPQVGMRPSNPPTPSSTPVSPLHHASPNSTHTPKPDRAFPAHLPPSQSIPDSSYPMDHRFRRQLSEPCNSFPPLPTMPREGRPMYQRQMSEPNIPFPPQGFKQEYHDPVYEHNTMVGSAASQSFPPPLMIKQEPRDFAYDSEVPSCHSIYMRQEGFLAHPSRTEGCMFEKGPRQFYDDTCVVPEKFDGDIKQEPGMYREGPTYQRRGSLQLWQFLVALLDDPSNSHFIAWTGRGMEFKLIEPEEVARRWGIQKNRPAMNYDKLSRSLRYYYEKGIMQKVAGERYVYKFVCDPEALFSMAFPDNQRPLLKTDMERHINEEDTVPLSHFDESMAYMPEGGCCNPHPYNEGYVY
Sequence of ETV6 (P41212 whole entry): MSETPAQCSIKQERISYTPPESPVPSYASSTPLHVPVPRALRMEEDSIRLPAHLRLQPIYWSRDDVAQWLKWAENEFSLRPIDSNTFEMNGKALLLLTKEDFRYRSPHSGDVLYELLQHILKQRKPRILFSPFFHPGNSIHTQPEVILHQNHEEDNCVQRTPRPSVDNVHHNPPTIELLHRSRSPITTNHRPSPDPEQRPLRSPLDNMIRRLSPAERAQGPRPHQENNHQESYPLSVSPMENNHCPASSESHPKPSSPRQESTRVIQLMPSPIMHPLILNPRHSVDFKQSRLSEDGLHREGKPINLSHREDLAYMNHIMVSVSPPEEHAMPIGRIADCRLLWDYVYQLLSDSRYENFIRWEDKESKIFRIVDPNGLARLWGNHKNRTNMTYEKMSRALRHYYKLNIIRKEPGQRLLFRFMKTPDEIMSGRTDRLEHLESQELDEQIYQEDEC
Sequence of ELF4 (Q99607 whole entry): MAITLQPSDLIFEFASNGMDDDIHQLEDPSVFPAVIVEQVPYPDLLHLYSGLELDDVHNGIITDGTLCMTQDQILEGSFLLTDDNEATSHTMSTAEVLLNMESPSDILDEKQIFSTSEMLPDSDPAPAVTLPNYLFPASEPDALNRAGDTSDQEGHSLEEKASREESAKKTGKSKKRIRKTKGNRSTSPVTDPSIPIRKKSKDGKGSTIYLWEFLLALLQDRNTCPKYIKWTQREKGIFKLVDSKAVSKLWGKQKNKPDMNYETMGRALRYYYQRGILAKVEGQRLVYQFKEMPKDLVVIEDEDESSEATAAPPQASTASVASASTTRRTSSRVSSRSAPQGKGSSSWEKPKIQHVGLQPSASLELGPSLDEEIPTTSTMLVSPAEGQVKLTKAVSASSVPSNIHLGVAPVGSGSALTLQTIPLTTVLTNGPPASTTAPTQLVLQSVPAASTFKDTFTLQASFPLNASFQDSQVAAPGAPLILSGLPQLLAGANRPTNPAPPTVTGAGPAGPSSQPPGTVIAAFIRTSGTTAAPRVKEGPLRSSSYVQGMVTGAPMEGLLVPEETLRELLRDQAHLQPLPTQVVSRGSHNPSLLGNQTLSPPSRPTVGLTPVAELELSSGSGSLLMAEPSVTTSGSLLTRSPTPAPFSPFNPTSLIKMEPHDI

Turning to TGGACT, the binding signal with FEV is 1.32 fold enrichment (6-mer frequency, TF over GST control); with ETV5, 1.33 fold enrichment (6-mer frequency, TF over GST control); with HSF1 it was 1.18 fold enrichment (6-mer frequency, TF over GST control); with SPIC it was 1.31 fold enrichment (6-mer frequency, TF over GST control); in the experiment with ELF4, 1.34 fold enrichment (6-mer frequency, TF over GST control); with ELK4 it was 1.25 fold enrichment (6-mer frequency, TF over GST control). The binding signal with ETV2 is 1.27 fold enrichment (6-mer frequency, TF over GST control); with ELF3 it was 1.19 fold enrichment (6-mer frequency, TF over GST control); with CRX, 1.06 fold enrichment (6-mer frequency, TF over GST control); in the experiment with ETV1 it was 1.33 fold enrichment (6-mer frequency, TF over GST control); in the experiment with ERF, 1.25 fold enrichment (6-mer frequency, TF over GST control); with ETV3L, 1.22 fold enrichment (6-mer frequency, TF over GST control). Besides, the binding signal was 1.27 fold enrichment (6-mer frequency, TF over GST control) with ETS2; 1.2 fold enrichment (6-mer frequency, TF over GST control) in the experiment with SPDEF; 1.19 fold enrichment (6-mer frequency, TF over GST control) in the experiment with ETV7; 1.22 fold enrichment (6-mer frequency, TF over GST control) with ELF5; 1.25 fold enrichment (6-mer frequency, TF over GST control) in the experiment with ETV3; 1.28 fold enrichment (6-mer frequency, TF over GST control) with ETV6.
